HT1080 IDH1KD tx = HT-1080 IDH1 knockdown cell toxicity (counter line). Potency, µM (highest dose often 46.1 µM), hits mostly cytotoxic. 360,000 compounds, 2% hits. HT-1080 IDH1 knockdown viability, ATP luminescence, 48 h
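CellTiter-Glo luminescence after 48 h compound exposure at 37 degrees C of IDH1-knockdown HT-1080 cells in 5% FBS RPMI. %Activity scaled between DMSO wells and cell-free media wells, with curves fitted and assigned curve classes.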
IL1B secr inh = inflammasome signaling inhibition, IL-1 beta readout; activity change, % at 57.5 µM; THP-1 LPS/ATP IL-1B secretion, AlphaLISA, 16 h; hits give low values; 360,000 compounds, 4.7% hits; in the data active = activity change below about -50%; inconclusive = mostly about -30% to -49%
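Secreted IL-1B measured by AlphaLISA bead assay after 16 h compound exposure of THP-1 cells; compounds (final up to 57.5 uM) added 1 h before LPS (250 ng/mL) and ATP (1.25 mM) stimulation; lower signal means less secretion.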
uPA surface inh = cell surface uPA generation inhibition; cell surface uPA generation assay, qHTS; Potency, µM (titrated, usually from 38.3 µM), usual class: inhibitors; 330,000 compounds, 0.31% hits; active = well fitted inhibition curve with a large enough effect; inconclusive = small, poorly fitted or top-dose-only effect; inactive = no such curve, though single readings can be large or run the other way; tested in mouse RAW 264.7 cells; also: nearly all actives have a fitted effect of over 55% in size
HT1080NT lethal = kills 2HG-producing HT-1080-NT fibrosarcoma cells; HT-1080-NT fibrosarcoma viability, CellTiter-Glo ATP luminescence, 48 h; Potency, µM (top dose mostly 46.1 µM), most hits filed as cytotoxic; 360,000 compounds, 1.6% hits; AID 686970;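 also: NT is the 2HG producing partner of a matched IDH1 knockdown line; nearly all actives have a fitted effect of over 55% in size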
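Viability by CellTiter-Glo luminescence after 48 h compound exposure at 37C of HT-1080-NT cells (750/well, RPMI, 5% FBS). % activity scaled between DMSO wells and medium-only wells, then curve-fitted and categorized by curve class.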
TDP1 cell noCPT = qHTS for Inhibitors of human tyrosyl-DNA phosphodiesterase 1 (TDP1): qHTS in cells in absence of CPT; AID 686978, 2013; 420,000 compounds, 15% hits; Potency, µM (series often up to 46.2 µM), actives largely listed as inhibitors; DT40 Tdp1-/- hTDP1 cells, no CPT, ATP luminescence, 48 h; also: nearly all actives have a fitted effect of over 55% in size
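Luminescent ATP content (CellTiter-Glo) served as the growth readout. Knockout chicken DT40 cells expressing human TDP1 were exposed to compounds without camptothecin for a minimum 48 hr at 37 °C.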
TDP1 cell CPT = DT40-hTDP1 cell growth loss with CPT | chicken DT40 Tdp1-/-;hTDP1 cells + 20 nM CPT, ATP luminescence, 48 h | 420,000 compounds, 12% hits | AID 686979 | Potency, µM (top dose mostly 46.2 µM), hits mostly inhibitors; also: nearly all actives have a fitted effect of over 55% in size
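Cell growth measured by CellTiter-Glo luminescence after a minimum 48 h, 37 C compound exposure with 20 nM CPT in Tdp1-knockout DT40 cells stably expressing hTDP1, seeded 400/well; qHTS titration format.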
Numbers stand for hits; n = inactive; u = inconclusive; x = not tested or not shown; ! = a repeat was not active; [ ] = remark or other dose. An excerpt weighted towards active compounds, which were near 19% of everything screened. Unless noted, calls follow the shape of the dose curve; as a rule, active = well fitted curve in the direction sought with a large enough effect; inconclusive = small, poorly fitted or top-dose-only effect, or another doubt; inactive = no such curve, though single readings can be large; an effect the other way counts as inactive or inconclusive.

SMILES	HT1080 IDH1KD tx	IL1B secr inh	uPA surface inh	HT1080NT lethal	TDP1 cell noCPT	TDP1 cell CPT
Cc1cc(/C=N/n2cnnc2)c(C)n1-c1ccc(OCc2ccc(Cl)cc2Cl)cc1	n[9.24 µM]	-80	n	23µM	5.8µM	7.3µM
CNC(=O)NC(=O)C(C)OC(=O)c1oc2ccccc2c1CSc1ccc(Cl)cc1 (stereo not given)	n	n	n	n	21µM	u
CCOc1ccc(CNC(=O)Cn2cc3c(n2)-c2c(oc(C(=O)N4CCOCC4)c2C)CC3)cc1	x	x	x	x	21µM	u
Nc1ccc(NC(=O)NC2CCCCC2)cc1[N+](=O)[O-]	n	n	n	n	n	n
CNC(=O)C1C(=S)NC(N)=C(C#N)C1c1ccccc1 (stereo not given)	u	u	x	u	6.5µM	26µM
CC(C)Oc1ccc(CNC(=O)CCCn2c(=O)c3cccn3c3ccccc32)cc1	x	x	x	x	23µM	16µM
Cc1cc(/C=C2\SC(=S)N(C)C2=O)c(C)n1-c1ccc(O)cc1	u	u	n	u	u	u
COC(=O)c1ccccc1NC(=O)c1c(NC(=O)c2ccco2)sc2c1CCC(C(C)(C)C)C2 (stereo not given)	x	x	x	x	n	n
COc1ccc(S(=O)(=O)N2CCOCC2)cc1NC(=O)COc1ccc(C(C)=O)cc1OC	n	n	n	n	u	n
CCOc1ccc(NC(=O)Cn2nnc(-c3nc(-c4ccncc4)no3)c2N)cc1	x	x	x	x	n	n
COc1ccccc1S(=O)(=O)N(C)C[C@@H]1OCc2cnnn2CCCC(=O)N([C@@H](C)CO)C[C@H]1C	n	n	x	n	n	n
Cc1oc2cc(OC(C)C(=O)O)ccc2c(=O)c1Oc1ccccc1 (stereo not given)	n	n	n	n	n	n
Cc1cc(C)c2c(CCl)cc(=O)oc2c1	1.3µM	x	n	u	0.92µM	0.92µM
Cc1ccc(Nc2nc(-c3ccc(F)cc3)cs2)nc1	n	n	n	n	u	u
Cc1ccc(CNC(=O)CCC(=O)N2CC3CCCN3c3ccccc32)cc1 (stereo not given)	x	x	x	x	18µM	5.2µM
CCc1cccc(NS(=O)(=O)c2ccc3c(c2)n(C)c(=O)n3C)c1	n	n	n	n	9.2µM	10µM
Cc1ccc(NC(=O)Nc2nnc(N3CCCC3)s2)c(C)c1	x	x	x	x	n	n
NC(=O)C1=CC2C3C=CC2(O)C(=O)OC3O1 (stereo not given)	21µM	-96	n	u	5.8µM	5.2µM
Cc1cccc(Cn2ncc(Cl)c(Cl)c2=O)c1	7.08µM	-102.4	x	12.6µM	9.2µM	11.6µM
COc1ccc(/C=C2\Oc3cc(OCC(=O)N4CCC[C@H]4CO)ccc3C2=O)c(OC)c1	n	n	n	n	u	23.1µM
CCc1ccc(NC(=O)CSc2nc3ccccc3nc2N2CCCC2)cc1	n	n	n	n	4.6µM	10µM
Cc1ccc(C)c(N2CCN(C(=O)c3cc4cc5ccc(C)cc5nc4o3)CC2)c1	x	x	x	x	u	n
Oc1cc(O)cc(/C=C/c2ccc(O)c(O)c2)c1	u	n	7.9µM	u	0.65µM	10µM!
C=CCn1cccc(/C=C/C(=O)c2ccc(C(C)(C)C)cc2)c1=S	n	-106.5	n	u	7.31µM	7.31µM
CCCCCCCCCc1nc2sc3c(c2c(=O)n1NC(=O)c1ccccc1[N+](=O)[O-])CC(C)(C)OC3	u	-74.4	n	u	u	u
SMILES	HT1080 IDH1KD tx	IL1B secr inh	uPA surface inh	HT1080NT lethal	TDP1 cell noCPT	TDP1 cell CPT
COc1ccc(CCNC(=O)c2ccc3c(c2)N(Cc2ccc(C)cc2)CCS3)cc1OC	n	n	n	n	16µM	18µM
CCC(C)c1ccc(NC(=S)NC2CCN(Cc3ccccc3)CC2)cc1 (stereo not given)	u	-94	n	18µM	7.3µM	8.2µM
Cc1cc(C2(c3ccc(O)c(C)c3)C(=O)Nc3ccccc32)ccc1O	n[9.24 µM]	u	n	18µM	u	u
COc1cccc(/C=C2\Oc3cc(OCC(=O)N4Cc5ccccc5C[C@H]4C(=O)O)ccc3C2=O)c1	n	n	n	n	u	n
Cc1ccc2oc3c(c(=O)c2c1)C(c1cccc(O)c1)N(Cc1ccccc1Cl)C3=O (stereo not given)	x	x	x	x	18µM	u
CCOc1cc(CNC2CCCC2)ccc1OCc1ccccc1Cl	n	-89	n	n	21µM	13µM
CCc1ccc(NC(=O)CSC2=C(C#N)C(c3ccco3)C3=C(CCCC3=O)N2)cc1 (stereo not given)	u	-90	n	n	u	u
COCCn1c(SCC(=O)Nc2cc(C)on2)nnc1C(C)C	n	n	n	n	n	n
C[C@H](CO)N1C[C@H](C)[C@@H](CN(C)C(=O)c2ccc(F)cc2)Oc2cc(Br)ccc2S1(=O)=O	n	n	x	n	13µM	25.9µM
Nc1nnc(SCCCC(=O)c2ccc(F)cc2)s1	n	n	n	n	u	u
O=C(c1ccc(Cl)c(Cl)c1)N1CCC(=O)N(C(COCc2cccc(C(F)(F)F)c2)Cc2ccccc2)CC1 (stereo not given)	u	-86	n	u	u	u
CSCCC(C(=O)NC(C)(C)C)n1c(-c2ccc(C)cc2)nc2ccccc21 (stereo not given)	n	n	x	n	u	u
O=C(Cn1ncc2c3ccccc3n(Cc3cccc(Cl)c3)c2c1=O)N1CCCCC1	x	x	x	x	12µM	21µM
CCOc1ccc(NC(=O)CN(C)C(=O)c2ccccc2SCC(=O)N2CCCC2)cc1OCC	n	n	n	n	n	n
Cc1cc(Br)ccc1NC(=O)COC(=O)c1ccccc1OCC(N)=O	x	x	x	x	n	n
FC(F)Sc1ccc(NC(=S)NCC2CCCCC2)cc1	u	-92	x	u	u	u
COCCn1c(=S)[nH]c2cc(C(=O)N3CCN(Cc4ccccc4)CC3)ccc2c1=O	n	x	x	n	u	n
CC1Cc2ccccc2N1C(=S)Nc1cccc(S(=O)(=O)N(C)C)c1 (stereo not given)	n	n	n	n	u	16µM
CN(Cc1ccccc1)C(=O)c1cccc(NC(=O)Cc2ccc(NC(=O)C3CCN(C(=O)C4CCCC4)CC3)cc2)c1	n	n	n	n	u	u
CN(C)S(=O)(=O)c1ccc(-c2csc(N/N=C/c3ccc(O)cc3)n2)cc1	4.1µM	-103	n	9.2µM	0.65µM	0.92µM
COc1ccc(NC(=O)c2cc(C3CCCCN3C(=O)c3cc(OC)c(C)c(OC)c3)on2)c(C)c1 (stereo not given)	n	u	x	n	u	u
c1ccc(CNc2c(-c3cccc(SC4CCCCC4)c3)nc3ccccn23)cc1	u	n	u	u	u	u
CCOc1ccc(N(CC(=O)NC2CC3CCC2C3)S(=O)(=O)c2ccc(C)cc2)cc1 (stereo not given)	n	n	n	n	u	16.4µM
Clc1ccc(Cl)c(OCCCCN2CCNCC2)c1	u	-74	n	u	u	5.8µM
Cc1ccc(C)n1-n1c(C)nc2scc(-c3cccs3)c2c1=O	n	n	n	n	18.4µM	u
Fc1cccc(Cc2c(-c3cccc(Cl)c3)nc3ccc(Cl)cn23)c1	n	n	x	n	u	u
